Values joined by “and” are separate entries in the source; they are usually repeats but may differ in a detail not shown here. Equal entries are not always repeated. Records with an inconclusive call do not appear. Active and inactive are the calls of the source. Unless noted, calls follow the shape of the dose curve; as a rule, active = well fitted curve in the direction sought with a large enough effect; inconclusive = small, poorly fitted or top-dose-only effect, or another doubt; inactive = no such curve, though single readings can be large; an effect the other way counts as inactive or inconclusive. Some results are limits rather than exact numbers.

Assay [1] can be described thus: Cellular Toxicity (caspase-3) N2a (AID 665).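 Also: compound exposure lasted 16 h at 37 °C before readout.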 The following applies: N2a cells, luminescence, normalized: DMSO 0%, 10 µM staurosporine 100%; at 92.2 µM (top of the series). In short, it runs like this: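 N2a cells, 1500/well, 5 h settle at 37 °C; cpd 16 h, 37 °C; Caspase-Glo 3/7, 1 h RT; luminescence. Norm: DMSO = 0, 10 uM staurosporine = 100%. AC50, Hill fit.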
A short description of assay [2]: Cell Viability - LYMP2-013 (AID 970).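 Also: cells exposed to compound for 24 h at 37 °C; 0% = DMSO only and full inhibition = tetraoctylammonium bromide control; nearly all actives have a fitted effect of over 55% in size.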 In short, it runs like this:
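qHTS; 2500 lymphoblastoid cells/well; 5 hr 37 C settle; cpd 24 hr 37 C; CellTiter-Glo, 30 min RT; luminescence. AC50 = Hill fit.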

Assay [3] can be described thus: Cell Viability - LYMP2-010 (AID 981). Also: % is scaled to controls: 0 for no effect and ±100 for the full control effect; nearly all actives have a fitted effect of over 55% in size. In short, it runs like this: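 Luminescent ATP signal (CellTiter-Glo) served as the viability read-out. Cells of the human lymphoblastoid line were treated with compound over a concentration range for 24 hours at 37 C, and AC50 values came from Hill-equation modeling.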
Assay [4] can be described thus: qHTS assay for small molecule activators of the p53 signaling pathway (AID 651743; active = well fitted activation curve with a large enough effect in the signal ratio, not every such curve was filed as active; the % refers to the signal ratio; also: % of control where 0% means no effect). The note with it: HCT-116 p53RE-bla, beta-lactamase FRET ratio, 16 h; activation: stronger effect = higher value. In short, it runs like this:
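Read-out is fluorescence intensity from the LiveBLAzer B/G FRET substrate, added for 2 hours at room temperature after HCT-116 p53RE-bla cells had been incubated with compounds for 16 hours at 37 C.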
In general terms: In qHTS, concentration-response curves come from the screen itself.

Assay [5] is described as follows: Cell Viability - SK-N-SH (AID 435; calls by dose curve;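 also: potency is read from the fitted curve at half-maximal effect; compound exposure lasted 40 h at 37 °C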). The note with it: SK-N-SH neuroblastoma cell viability qHTS. In short, it runs like this: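 Cells seeded at 1500 per well and incubated 5 hr at 37 °C. Compound added, then 40 hr at 37 °C. CellTiter-Glo added, 20 min at room temperature, luminescence read.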
Assay [6] can be described thus: Cell Viability - LYMP2-007 (AID 979).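 Also: cells exposed to compound for 24 h before reading; 0% = DMSO only and the negative end = 92 µM tetraoctylammonium bromide; nearly all actives have a fitted effect of over 60% in size.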 In short, it runs like this: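 Luminescent ATP signal (CellTiter-Glo) serves as the viability read-out after 24 hr compound treatment of lymphoblastoid cells in complete medium at 37 C. Concentration-response data were fitted to the Hill equation to give AC50 values.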
Assay [7] addresses Bile acid receptor (Homo sapiens) (UniProt Q96RI1). Put plainly: qHTS assay for small molecule antagonists of farnesoid X receptor signaling (AID 588526; calls by dose curve; also: % is scaled to controls: 0 for no effect and ±100 for the full control effect). In short, it runs like this: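 Beta-lactamase reporter antagonist mode: HEK293T FXR-UAS-bla cells, titrated compound, CDCA stimulation, 16 h 37 C, CCF4 dye 2 h RT. Data normalized to CDCA 50 uM and DMSO; Hill-fit IC50.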
The nature of assay [8]: qHTS assay for small molecule antagonists of peroxisome proliferator-activated receptor delta signaling (AID 588535; active = well fitted inhibition curve with a large enough effect in the signal ratio, with a control signal flat, not every such curve was filed as active; the % refers to the signal ratio;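 as to max response: cells co-treated with a PPAR-delta agonist as stimulator during compound exposure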). The note with it: HEK293T PPARd-UAS-bla, beta-lactamase FRET ratio, 18 h; 460 nm channel. In short, it runs like this: (§1)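 HEK293T PPAR-delta-UAS-bla cells, 4000/well, 2% charcoal/dextran FBS; 5 h 37 C; cpd titration; 18 h 37 C; CCF4 2 h RT; FI 460/530 nm; Hill fit → IC50, efficacy.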

Assay [9] addresses Peroxisome proliferator-activated receptor delta (Homo sapiens) (UniProt Q03181). Described as above. In short, it runs like this: as §1
The target of assay [10] is Peroxisome proliferator-activated receptor gamma (Homo sapiens) (UniProt P37231). Put plainly: qHTS assay for small molecule agonists of peroxisome proliferator-activated receptor gamma signaling (AID 588536; active = well fitted curve in the direction sought with a large enough effect in the signal ratio, with a control signal flat, not every such curve was filed as active; the % refers to the signal ratio;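 also: 0% = DMSO basal wells and 100% = rosiglitazone at 2 µM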). In short, it runs like this:
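PPAR-gamma-UAS-bla HEK293 cells in medium with 1% charcoal/dextran-treated FBS were exposed to compounds for 16 h at 37 C. Beta-lactamase activity was read with CCF4 substrate (405 nm excitation, 460/530 nm emission).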

Assay [11] shares this target. Put plainly: qHTS assay for small molecule antagonists of peroxisome proliferator-activated receptor gamma signaling (AID 588537; active = well fitted inhibition curve with a large enough effect in the signal ratio, with a control signal flat, not every such curve was filed as active; the % refers to the signal ratio;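 also: reporter cells co-stimulated with 50 nM rosiglitazone agonist during compound treatment; % of control where 0% means no effect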). In short, it runs like this: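 Antagonist mode, beta-lactamase reporter in HEK293; charcoal/dextran FBS 1%; 3000 cells/well, 37 C 6-6.5 h; cpd titration + rosiglitazone 50 nM final, 16 h 37 C; CCF4, 2 h RT; 460/530 nm; Hill fit → IC50, efficacy.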

For assay [12], the target named is Retinoic acid receptor RXR-alpha (Homo sapiens) (UniProt P19793). Put plainly: qHTS assay for small molecule agonists of retinoid X receptor alpha signaling (AID 588544; calls by dose curve;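 also: 0% = DMSO basal wells and 100% = reference agonist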).
Sequence of Retinoic acid receptor RXR-alpha (Homo sapiens) (P19793 whole entry, looked up): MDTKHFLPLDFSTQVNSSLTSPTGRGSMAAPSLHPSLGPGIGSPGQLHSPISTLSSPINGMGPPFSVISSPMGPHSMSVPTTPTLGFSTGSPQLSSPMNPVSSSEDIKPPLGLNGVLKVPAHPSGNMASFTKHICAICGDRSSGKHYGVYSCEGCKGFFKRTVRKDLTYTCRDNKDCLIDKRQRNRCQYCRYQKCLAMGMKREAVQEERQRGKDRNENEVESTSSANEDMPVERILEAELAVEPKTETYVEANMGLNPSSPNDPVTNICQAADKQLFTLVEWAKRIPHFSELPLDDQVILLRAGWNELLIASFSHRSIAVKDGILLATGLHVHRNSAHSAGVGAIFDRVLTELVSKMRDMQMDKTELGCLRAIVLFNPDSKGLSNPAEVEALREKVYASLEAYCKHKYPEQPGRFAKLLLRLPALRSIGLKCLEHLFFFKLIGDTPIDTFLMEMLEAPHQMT
Assay [13] in a line: Cell Viability - Mesenchymal (AID 546).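 Also: cells exposed to compound for 40 hours before reading; 0% = DMSO only and -100% = 100 µM tamoxifen.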 In short, it runs like this:
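AC50 values reflect the drop in intracellular ATP in a human kidney mesenchymal line derived from normal glomeruli. Treatment lasts 40 hr at 37 °C in complete medium, and the signal comes from CellTiter-Glo luminescence.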

The nature of assay [14]: Cellular Toxicity (caspase-3) Mesangial (AID 660).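 Also: combined caspase 3 and 7 activity read by Caspase-Glo luminescence; cells exposed to compound for 16 h before the caspase read.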 In short, it runs like this: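 Mesangial cells, 1000/well, 5 h settle at 37 °C; compound 16 h, 37 °C; Caspase-Glo 3/7 reagent 20 min RT; luminescence. Norm.: DMSO = 0%, tamoxifen 100 uM = 100%. AC50, Hill fit.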
Assay [15] can be described thus: MultiTox-Fluor Cytotoxicity Assay - LYMP1-001 - Live Cells (AID 947).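 Also: 0% = DMSO only and full inhibition = tetraoctylammonium bromide control.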
The nature of assay [16]: MultiTox-Fluor Cytotoxicity Assay - LYMP1-002 - Live Cells (AID 955). Also: % is scaled to controls: 0 for no effect and ±100 for the full control effect. In short, it runs like this:
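Read-out is live-cell protease activity (cell-permeant GF-AFC substrate, fluorescence Ex/Em=405/510), where a decrease indicates acute toxicity. Human lymphoblastoid cells were treated 16 hours at 37 C in a concentration series, and AC50 values came from standard Hill modelling.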

Assay [17] can be described thus: Cell Viability - LYMP2-018 (AID 985).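 Also: compound exposure lasted 24 hr at 37 °C; plate controls were DMSO only for no effect and tetraoctylammonium bromide at 92 µM for full effect; nearly all actives have a fitted effect of over 50% in size.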 In short, it runs like this:
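Luminescent ATP signal (CellTiter-Glo, read after 30 min at room temperature) reports viable cells after 24 hr compound treatment at 37 C. Concentration-response data were fitted to the standard Hill equation for AC50.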

Assay [18] can be described thus: Cell Viability - LYMP1-002 - Assay at 24 hr (AID 993). Also: % is scaled to controls: 0 for no effect and ±100 for the full control effect. In short, it runs like this:
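Cells plated 2500/well, 5 hr 37 C; compounds added, 24 hr 37 C; CellTiter-Glo added, 30 min RT; luminescence read. Tetraoctylammonium bromide positive control. Hill-equation AC50.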

A short description of assay [19]: qHTS assay for environmental chemicals that activate the Aryl hydrocarbon Receptor (AhR) signaling pathway (AID 651777). Also: % of control where 0% means no effect; nearly all actives have a fitted effect of over 15% in size. The note with it: 1A2-DRE human hepatoma cells, luciferase, 24 h; activation: stronger effect = higher value. In short, it runs like this:
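AhR activation is scored as a rise in luciferase from a stable DRE–CYP1A2 promoter construct in human hepatoma cells. Treatment lasts 24 hr at 37 C; detection uses One-Glo after 30 min at room temperature.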

Sequence of Bile acid receptor (Homo sapiens) (Q96RI1 whole entry, looked up): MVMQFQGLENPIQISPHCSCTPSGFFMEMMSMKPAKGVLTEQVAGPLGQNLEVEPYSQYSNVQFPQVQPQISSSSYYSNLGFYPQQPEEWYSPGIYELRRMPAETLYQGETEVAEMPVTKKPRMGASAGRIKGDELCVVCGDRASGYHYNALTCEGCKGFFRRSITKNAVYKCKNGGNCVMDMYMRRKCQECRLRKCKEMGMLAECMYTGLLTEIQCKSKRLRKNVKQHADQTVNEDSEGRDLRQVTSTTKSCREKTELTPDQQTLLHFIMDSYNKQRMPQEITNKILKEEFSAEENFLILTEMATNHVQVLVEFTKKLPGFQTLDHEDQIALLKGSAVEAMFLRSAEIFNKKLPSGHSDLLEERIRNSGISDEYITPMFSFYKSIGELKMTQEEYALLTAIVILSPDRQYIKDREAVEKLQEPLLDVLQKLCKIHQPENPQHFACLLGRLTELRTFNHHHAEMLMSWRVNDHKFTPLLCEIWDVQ
Sequence of Peroxisome proliferator-activated receptor delta (Homo sapiens) (Q03181 whole entry, looked up): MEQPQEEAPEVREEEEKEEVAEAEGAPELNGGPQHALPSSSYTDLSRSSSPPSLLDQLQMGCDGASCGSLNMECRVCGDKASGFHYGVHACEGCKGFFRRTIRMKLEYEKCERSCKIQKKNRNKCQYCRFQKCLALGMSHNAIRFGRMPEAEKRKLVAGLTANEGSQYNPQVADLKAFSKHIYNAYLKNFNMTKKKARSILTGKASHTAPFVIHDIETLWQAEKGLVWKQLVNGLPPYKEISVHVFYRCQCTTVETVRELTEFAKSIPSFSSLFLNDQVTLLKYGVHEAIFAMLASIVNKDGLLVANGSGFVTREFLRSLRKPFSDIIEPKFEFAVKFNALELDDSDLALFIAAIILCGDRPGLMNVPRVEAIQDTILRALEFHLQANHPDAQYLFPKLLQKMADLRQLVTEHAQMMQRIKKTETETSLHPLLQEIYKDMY
Sequence of Peroxisome proliferator-activated receptor gamma (Homo sapiens) (P37231 whole entry, looked up): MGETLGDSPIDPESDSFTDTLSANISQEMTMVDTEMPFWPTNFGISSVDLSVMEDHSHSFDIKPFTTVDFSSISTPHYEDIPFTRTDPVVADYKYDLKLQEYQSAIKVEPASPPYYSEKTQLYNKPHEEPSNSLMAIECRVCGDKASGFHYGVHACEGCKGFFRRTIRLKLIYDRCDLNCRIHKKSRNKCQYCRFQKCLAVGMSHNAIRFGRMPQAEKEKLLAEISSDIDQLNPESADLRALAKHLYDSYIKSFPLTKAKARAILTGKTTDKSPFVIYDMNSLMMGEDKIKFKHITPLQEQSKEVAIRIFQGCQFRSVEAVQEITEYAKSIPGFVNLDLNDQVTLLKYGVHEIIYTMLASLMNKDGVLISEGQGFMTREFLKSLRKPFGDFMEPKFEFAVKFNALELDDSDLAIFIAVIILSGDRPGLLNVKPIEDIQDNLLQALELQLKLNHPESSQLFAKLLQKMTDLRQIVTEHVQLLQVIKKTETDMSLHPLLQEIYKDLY

With `N#CCCCl`, in assay [1], the caspase-3 activation is -0.53% (inactive) and -2.33% (inactive). Besides, the Potency entry in assay [2] and in assay [3] was “inactive” throughout. Besides, the activation in assay [4] was -0.742% (inactive) and -1.01% (inactive).
As for `Cc1ccc2ccccc2c1`, the Potency in assay [5] was > 92 µM (inactive). Besides, the caspase-3 activation in [1] is -4.52% (inactive). Also, the Potency result in [2], in assay [6], in assay [3], in assay [9], in assay [11] and in assay [12] was “inactive” throughout. The call in [7] and in assay [10] was inactive. The max response in assay [8] is 14.3%. Further, in assay [4], the activation was -0.481% (inactive).
As for `C=C(C)C(=O)OCC1CO1` (stereo unspecified), the result in assay [13], in assay [14], in [16] and in [7] was inactive. In assay [1], the caspase-3 activation is -4.34% (inactive). For the same compound, the Potency entry in assay [15], in assay [6], in assay [17], in assay [18], in assay [9] and in assay [11] was “inactive” in each case. Further, the Potency entry in assay [12] is “inactive”. Besides, the max response in assay [8] was -13.4%.
As for `Nc1c(Cl)c(Cl)nc(C(=O)O)c1Cl`, the call in assay [14] and in assay [16] was inactive. Besides, the Potency entry in assay [15], in [2], in assay [6], in assay [17], in [18] and in [11] was “inactive” each time. Further, in [12], the Potency result was “inactive”. In addition, the activation in assay [4] was -3.11% (inactive) and -9.55% (inactive) and -6.83% (inactive).
For the compound `CCCCCCCC(=O)Cl`, the Potency in assay [5] is > 92 µM (inactive). Moreover, the compound was classed as inactive in assay [13], in assay [16], in assay [7] and in assay [10]. In addition, in assay [1], the caspase-3 activation is -0.621% (inactive). The Potency entry in assay [2], in assay [6], in assay [3] and in assay [12] was “inactive” in each case. Besides, the values for the activation in [4] and in [19] were -1.82% (inactive) and -0.601% (inactive), respectively.
Take `CC(C)(c1ccccc1)c1ccc(O)cc1`: the Potency in [5] is > 92 µM (inactive). The compound was called inactive in [14], in assay [16] and in assay [7]. Besides, the caspase-3 activation in assay [1] was 1.43% (inactive). Besides, the Potency result in assay [3], in assay [18] and in assay [9] was “inactive” in each case. Also, the max response in [8] is 13%.
Regarding `CN=C=S`, in assay [1], the caspase-3 activation was 2.61% (inactive). The Potency result in assay [15], in assay [2], in assay [3], in assay [18], in assay [9] and in assay [11] was “inactive” each time. The compound was classed as inactive in assay [16], in [7] and in assay [10]. The max response in assay [8] came to 11.4%. Also, in assay [19], the activation is 0.215% (inactive) and 0.204% (inactive).
For `C=CCOC(C)=O`, the Potency in assay [5] is > 92 µM (inactive). Besides, the outcome in [14], in assay [16], in [7] and in [10] was inactive. In addition, the caspase-3 activation in assay [1] is -3.6% (inactive). The Potency result in assay [15], in assay [3], in [17] and in [18] was “inactive” in each case.
`C=CC(C)=O`: the Potency in [5] is > 92 µM (inactive). Besides, the compound was classed as inactive in [13], in [16] and in assay [7]. Besides, the Potency result in assay [2], in [6], in assay [3], in assay [18], in assay [9] and in [12] was “inactive” throughout. For the same compound, the max response in assay [8] was determined as 6.99%. In assay [19], the activation was 1.86% (inactive).
For the compound `c1ccc(OP(Oc2ccccc2)Oc2ccccc2)cc1`, in assay [5], the Potency was > 92 µM (inactive). Further, the call in [13], in assay [14] and in assay [16] was inactive. Moreover, the Potency entry in [2], in [17], in assay [18] and in [11] was “inactive” throughout. Besides, the activation in assay [19] was 0.234% (inactive) and -1.88% (inactive).
With `C1CCC2CCCCC2C1` (stereo unspecified), the compound was classed as inactive in assay [13], in [14], in assay [7] and in [10]. Moreover, the caspase-3 activation in assay [1] is -0.192% (inactive). Further, the Potency entry in assay [3], in assay [17], in [18], in [9], in assay [11] and in assay [12] was “inactive” in each case. Besides, the max response in assay [8] is -10.8%. The activation in assay [4] was -0.562% (inactive); in assay [19], -0.339% (inactive).
For `C=CCOC(=O)c1ccccc1N`, the compound was classed as inactive in assay [13] and in [16]. In addition, in assay [1], the caspase-3 activation was -3.47% (inactive). The Potency entry in [15], in assay [6], in assay [18], in [9] and in assay [12] was “inactive” each time. The max response in assay [8] worked out at 8.66%.

Source of the values: PubChem BioAssay (NCATS).
